40 sequences from the supplement of paper PMC6555819 can be followed below.

One test has as its system PPARg:RXRa (NR concentration 180 nM, RXRa partner concentration 90 nM). As to the kind of experiment: PBM binding z-score (relative to random genomic background probes); higher = stronger binding; sequences stand for … in GC…GCGATTGACAGCGTAGAATGAAGG
Summed up:
(§1)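 Antibodies against each partner of ligand-free nuclear receptor dimers (one per run) detected binding on custom Agilent 4×180K protein-binding microarrays after 1 h incubation. The double-stranded probes had 34-nt variable regions carrying direct-repeat seeds, single-nucleotide variants, half-site ablations and random human genomic background sequences. Binding z-scores, from regression-normalized fluorescence, use the random background probes as reference.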
Sequence TCTAGCAGGCCAGAGGGTCACACAAGAGGTACGG came in with a PBM binding z-score of 2.49.
Still for that read-out and setting: next, AGTCAAAGTTCACTTGGTAACGTAAGATTCAGCT: 5.08.
Regarding CCGACTGGGGCAGAAAGGTTACCATGCCATCCGG, the PBM binding z-score amounted to 1.6.
Still for that read-out and setting: next, GCTCGGAGGACACGGTCAGAGCTTTGTCCGTAGA: -0.859; CCTATTAGTTGACCATAAGGTCAACCGAAGCTCG: 1.48.
AGTCAAAGCTCATCTAGGTAACGTAAGATATGCT came in with a PBM binding z-score of 0.604.
In the case of TCTAGTTGGTCACGAAGGTCACACACGACGGGTA, the PBM binding z-score is 3.45.
Same read-out and setting: as for TCAGATAGGTAATACAGGTGAAAGTCGGCATCTA, the figure is 0.936; as for CAGCCTAGGTCGGGGCCAGTATAGGAGGAACGTT, -0.199; as for CGAACTAGATCAAGGACAGTGAATCTCCGCACGC, 0.599.
For CGTCCAAGGTCAAGGTCAGCGAAAGAGACTCGAA, the PBM binding z-score amounted to 6.76.
For the sequence CAGCCTAGGTCAAGGCCAGTATAGGAGGAACGTT, the PBM binding z-score is 2.15.
For the sequence ATACCAAGGTGATCGTGAGGTGGTTGATACTAAC, the PBM binding z-score amounted to 0.411.
Same read-out and setting: next, CAAACTAGGTCGCAGAGGTCAAAGTCCGTGCGTA: 7.46.
On the same count and under the same terms, next, ATCTCTAAGTAAGACTCAGTTCAGTGAAGAACGC: -0.0993; CGTCAAAGTTCAACTAAGGTAACGGAAAGCACGC: 4.86.
Same read-out and setting: next, TCTTGTAGATTAAAGGTTAAGAAAGCCGAAGCCT: 5.78; TCGTATAGGTAAAGGTGAAAGTCGAACGATATGA: 2.34.
Sequence CCTGCTAGGTCAATGGTCAACTAAAGCAGCTCGC yielded a PBM binding z-score of 5.68.
The same measure, in the same setting: as for TCTCGGACGACACGAAGGTCAGAGCTTTCCAGAG, the figure is 0.474.
Regarding AAAGACAGGTGATGAAGGTAACTCAGGCTATCAT, the PBM binding z-score was 0.785.
For the sequence TCTTGTAGTTCAGCAGGTTAAGAAAGCTGGCCAA, the PBM binding z-score was -0.802.
Still for that read-out and setting: next, TAGAGTAGGTTAGTCGGGGCATTCAGCCAACATA: 0.583; CGTCCAAGGTCAGAGAGGTAAGTGAATGCCGAGT: 2.19; CCGACTGTGGCAAAGGTTACCATACTCAGTACGA: 8.41.
Still for that read-out and setting: as for CAGCCGAGGTCAGGGCCAGTATAGGAGGAACGTT, the figure is 5.04; as for CCAACTAGGTCAAGGTCAAAGTCGGTTTGTGCCA, 9.18; as for CCTAGCAGGCCCATCTGGGTCACTCAAGGCTTGA, 0.158.
The same measure, in the same setting: as for CATCAAAGTTCAACTAAGGTAACGTAAAGCACGC, the figure is 3.96; as for ACTAGCTGGTCAGCTGAGGTCACACACAATTCGG, 1.76.
In turn, TCTTGTAGATCAACAGGAGGTTGAGAAAGATCGA gave a PBM binding z-score of -0.1.
On the same count and under the same terms, as for CTACCAAGGTGAACAAGGTCGTGGATTACTATTC, the figure is 1.5.
For the sequence ACTCGGAGGACAAAGGTCAGAGCTACGCCAGTGA, the PBM binding z-score is 7.6.
Still for that read-out and setting: as for TCTTGTAGATCAATAGAGTTTAAGAAAGTGCGCT, the figure is -0.0887; as for TAGCCCAGGTCATGCGGGCCAGTATAGTGTCGGC, 2.55; as for AGAACAAGGGCAATGAGTTGATAGCACGGGTGGC, 1.26.
The same measure, in the same setting: as for CCTACTGGGCCACGAAAGGTCATTGAATCAGTGA, the figure is 4.56; as for GCTTGTTGATCAAGGTTAAGAAAGACTAAGCTAA, -0.203.
For CCTACTGGGCCAAGGACATTGATCAGTCAAAGCA, the PBM binding z-score worked out at 0.757.
Regarding AGAATGAGGTTATACCTAGATCAGGGAAGAAAGT, the PBM binding z-score is 1.77.

The subject of the next test is PPARg:RXRa 270nM:90nM, anti-RXR (NR concentration 270 nM, RXRa partner concentration 90 nM). The test is described as above. Summed up: as §1
The sequence TCTAGCAGGCCAGAGGGTCACACAAGAGGTACGG returned a PBM binding z-score of 3.28.
Same read-out and setting: as for AGTCAAAGTTCACTTGGTAACGTAAGATTCAGCT, the figure is 5.79.
Still for that read-out and setting: next, CCGACTGGGGCAGAAAGGTTACCATGCCATCCGG: 2.65.
On the same count and under the same terms, next, GCTCGGAGGACACGGTCAGAGCTTTGTCCGTAGA: -0.893; CCTATTAGTTGACCATAAGGTCAACCGAAGCTCG: 3.02; AGTCAAAGCTCATCTAGGTAACGTAAGATATGCT: 0.302.
Sequence TCTAGTTGGTCACGAAGGTCACACACGACGGGTA registered a PBM binding z-score of 4.6.
TCAGATAGGTAATACAGGTGAAAGTCGGCATCTA came in with a PBM binding z-score of 2.37.
Still for that read-out and setting: as for CAGCCTAGGTCGGGGCCAGTATAGGAGGAACGTT, the figure is -0.885; as for CGAACTAGATCAAGGACAGTGAATCTCCGCACGC, -0.0723.
Same read-out and setting: next, CGTCCAAGGTCAAGGTCAGCGAAAGAGACTCGAA: 6.42; CAGCCTAGGTCAAGGCCAGTATAGGAGGAACGTT: 2.23; ATACCAAGGTGATCGTGAGGTGGTTGATACTAAC: 0.0619.
Still for that read-out and setting: as for CAAACTAGGTCGCAGAGGTCAAAGTCCGTGCGTA, the figure is 6.53; as for ATCTCTAAGTAAGACTCAGTTCAGTGAAGAACGC, 0.324.
For the sequence CGTCAAAGTTCAACTAAGGTAACGGAAAGCACGC, the PBM binding z-score was 5.75.
TCTTGTAGATTAAAGGTTAAGAAAGCCGAAGCCT had a PBM binding z-score of 6.6.
For TCGTATAGGTAAAGGTGAAAGTCGAACGATATGA, the PBM binding z-score came out at 3.99.
Sequence CCTGCTAGGTCAATGGTCAACTAAAGCAGCTCGC yielded a PBM binding z-score of 5.74.
Same read-out and setting: next, TCTCGGACGACACGAAGGTCAGAGCTTTCCAGAG: 1.77; AAAGACAGGTGATGAAGGTAACTCAGGCTATCAT: 0.567; TCTTGTAGTTCAGCAGGTTAAGAAAGCTGGCCAA: 1.61.
On the same count and under the same terms, as for TAGAGTAGGTTAGTCGGGGCATTCAGCCAACATA, the figure is 1.65; as for CGTCCAAGGTCAGAGAGGTAAGTGAATGCCGAGT, 2.66; as for CCGACTGTGGCAAAGGTTACCATACTCAGTACGA, 7.91.
Same read-out and setting: as for CAGCCGAGGTCAGGGCCAGTATAGGAGGAACGTT, the figure is 4.49.
As to CCAACTAGGTCAAGGTCAAAGTCGGTTTGTGCCA, the PBM binding z-score worked out at 7.58.
On the same count and under the same terms, as for CCTAGCAGGCCCATCTGGGTCACTCAAGGCTTGA, the figure is 0.743; as for CATCAAAGTTCAACTAAGGTAACGTAAAGCACGC, 4.67; as for ACTAGCTGGTCAGCTGAGGTCACACACAATTCGG, 2.01.
Still for that read-out and setting: next, TCTTGTAGATCAACAGGAGGTTGAGAAAGATCGA: 1.33; CTACCAAGGTGAACAAGGTCGTGGATTACTATTC: 1.61.
The same measure, in the same setting: as for ACTCGGAGGACAAAGGTCAGAGCTACGCCAGTGA, the figure is 7.06.
Sequence TCTTGTAGATCAATAGAGTTTAAGAAAGTGCGCT showed a PBM binding z-score of 1.
The same measure, in the same setting: next, TAGCCCAGGTCATGCGGGCCAGTATAGTGTCGGC: 2.55.
In turn, AGAACAAGGGCAATGAGTTGATAGCACGGGTGGC yielded a PBM binding z-score of 0.0922.
On the same count and under the same terms, as for CCTACTGGGCCACGAAAGGTCATTGAATCAGTGA, the figure is 5.1; as for GCTTGTTGATCAAGGTTAAGAAAGACTAAGCTAA, 0.401; as for CCTACTGGGCCAAGGACATTGATCAGTCAAAGCA, 0.967.
Same read-out and setting: as for AGAATGAGGTTATACCTAGATCAGGGAAGAAAGT, the figure is 1.63.
